Data published in PubChem BioAssay (EPA / NIEHS).
Active and inactive are the calls of the source. Rule for the calls: active = hit-call score of the fitted dose curve at least 0.9, where 1 is the maximum; inactive = score below 0.9.

Tests used:
Details in all cases: mRNA level, 48 h; actives raise or lower the signal
[1] = read-out: Cytochrome P450 4A22 (Homo sapiens) (UniProt Q5TCH4); experiment: LTEA_HepaRG_CYP4A22: Life Technologies and Expression Analysis (LTEA) Assay for Cytochrome P450 4A22 (CYP4A22) using HepaRG (AID 2283495)
Method in brief: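 Concentration-response (8 points, max 100 uM, 0.5% DMSO) in human HepaRG liver cells after 48 h exposure. CYP4A22 mRNA by TaqMan qRT-PCR with housekeeping-gene normalization.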

[2] = read-out: Cytochrome P450 7A1 (Homo sapiens) (UniProt P22680); experiment: LTEA_HepaRG_CYP7A1: Life Technologies and Expression Analysis (LTEA) Assay for Cytochrome P450 7A1 (CYP7A1) using HepaRG (AID 2283496)
Method in brief: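 HepaRG, 48 h exposure, 8-pt half-log series from 100 uM, 0.5% DMSO vehicle, duplicates. Readout: TaqMan qRT-PCR mRNA vs three housekeeping genes; bidirectional curve fit against DMSO baseline.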

[3] = read-out: Glutathione S-Transferase (GSTA2), GSTA2 (gene 2939); experiment: LTEA_HepaRG_GSTA2: Life Technologies and Expression Analysis (LTEA) Assay for Glutathione S-Transferase (GSTA2) using HepaRG (AID 2283497)
Method in brief: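 GSTA2 transcript levels came from Fluidigm TaqMan qRT-PCR normalized to three housekeeping genes, fitted in both directions against DMSO. HepaRG cultures received chemicals for 48 h in serum-free induction medium (0.5% DMSO), 8 half-log concentrations up to 100 uM, duplicate.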

[4] = read-out: Glutamate-cysteine ligase catalytic (GCLC), GCLC (gene 2729); experiment: LTEA_HepaRG_GCLC: Life Technologies and Expression Analysis (LTEA) Assay for Glutamate-cysteine ligase catalytic (GCLC) using HepaRG (AID 2283498)
Method in brief: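 Expression by TaqMan qRT-PCR, normalized to three housekeeping genes (ACTB, GAPDH, POLR2A), with up- or down-regulation fitted against DMSO. HepaRG cells dosed in duplicate for 48 h with 8 half-log concentrations up to 100 uM, vehicle 0.5% DMSO.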

[5] = read-out: growth arrest and DNA damage 45 (GADD45G), GADD45G (gene 10912); experiment: LTEA_HepaRG_GADD45G: Life Technologies and Expression Analysis (LTEA) Assay for growth arrest and DNA damage 45 (GADD45G) using HepaRG (AID 2283499)
Method in brief: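 Concentration-response in HepaRG: 48 h dosing, 0.5% DMSO, highest level 100 uM. GADD45G expression by qRT-PCR, normalised to endogenous controls; bidirectional fit to DMSO.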

[6] = read-out: Glutamate-cysteine ligase regulatory (GCLM), GCLM (gene 2730); experiment: LTEA_HepaRG_GCLM: Life Technologies and Expression Analysis (LTEA) Assay for Glutamate-cysteine ligase regulatory (GCLM) using HepaRG (AID 2283500)
Method in brief: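 GCLM expression quantified by qRT-PCR, normalized to three housekeeping genes, after 48 h chemical treatment of HepaRG cells in duplicate at 8 concentrations (top 100 uM, half-log steps, 0.5% DMSO). Changes fitted both directions against vehicle.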

[7] = read-out: Glutathione S-transferase M3 (GSTM3), GSTM3 (gene 2947); experiment: LTEA_HepaRG_GSTM3: Life Technologies and Expression Analysis (LTEA) Assay for Glutathione S-transferase M3 (GSTM3) using HepaRG (AID 2283501)
Method in brief: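 Expression of GSTM3 is determined by qRT-PCR in human liver HepaRG cells treated 48 h with an 8-point half-log range from 100 uM in 0.5% DMSO.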

[8] = read-out: Heat shock 70 kDa protein 1 (HSPA1A), gene 3303; experiment: LTEA_HepaRG_HSPA1A: Life Technologies and Expression Analysis (LTEA) Assay for Heat shock 70 kDa protein 1 (HSPA1A) using HepaRG (AID 2283502)
Method in brief: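 HSPA1A expression measured by qRT-PCR with ACTB/GAPDH/POLR2A normalization; curves fitted in both directions relative to DMSO vehicle. Exposure: 48 h in HepaRG cells, duplicate 8-point half-log series from 100 uM, 0.5% DMSO, serum-free induction medium.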

[9] = read-out: 3-Hydroxy-3-Methylglutaryl-CoA Synthase 2 (HMGCS2), HMGCS2 (gene 3158); experiment: LTEA_HepaRG_HMGCS2: Life Technologies and Expression Analysis (LTEA) Assay for 3-Hydroxy-3-Methylglutaryl-CoA Synthase 2 (HMGCS2) using HepaRG (AID 2283504)
Method in brief: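 This steatosis marker was read as HMGCS2 mRNA change in HepaRG cells treated 48 h with up to 100 uM chemical. Normalisation used housekeeping genes; activity in either direction was fitted relative to 0.5% DMSO vehicle.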

HGF (gene 3082) = experiment: LTEA_HepaRG_HGF: Life Technologies and Expression Analysis (LTEA) Assay for Hepatocyte Growth Facto (HGF) using HepaRG (AID 2283505)
Method in brief: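 Using HepaRG monolayers kept in 0.5% DMSO, chemicals were tested in duplicate over eight half-log concentrations from 100 uM for 48 h. Endpoint: HGF mRNA change relative to DMSO, normalized to ACTB/GAPDH/POLR2A.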

[10] = read-out: Insulin Like Growth Factor 1 (IGF1), IGF1 (gene 3479); experiment: LTEA_HepaRG_IGF1: Life Technologies and Expression Analysis (LTEA) Assay for Insulin Like Growth Factor 1 (IGF1) using HepaRG (AID 2283506)
Method in brief: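 Expression measured by TaqMan qRT-PCR on a Fluidigm array, with three housekeeping genes for normalisation, after 48 h treatment of HepaRG cells. Top concentration 100 uM with half-log steps, 0.5% DMSO vehicle, bidirectional fit.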

[11] = read-out: Intercellular Adhesion Molecule 1 (ICAM1), ICAM1 (gene 3383); experiment: LTEA_HepaRG_ICAM1: Life Technologies and Expression Analysis (LTEA) Assay for Intercellular Adhesion Molecule 1 (ICAM1) using HepaRG (AID 2283507)
Method in brief: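 Using the human liver line HepaRG, compounds are tested in duplicate over 48 h at concentrations up to 100 uM. Expression is determined by TaqMan qRT-PCR, normalized to endogenous controls, and analysed relative to 0.5% DMSO vehicle.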

[12] = read-out: Insulin-like growth factor-binding protein 1 (IGFBP1), IGFBP1 (gene 3484); experiment: LTEA_HepaRG_IGFBP1: Life Technologies and Expression Analysis (LTEA) Assay for Insulin-like growth factor-binding protein 1 (IGFBP1) using HepaRG (AID 2283508)
Method in brief: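 HepaRG, 48 h, 8 conc. (max 100 uM, half-log), duplicates, 0.5% DMSO. Readout: TaqMan qRT-PCR, ACTB/GAPDH/POLR2A normalisation. Fit: bidirectional vs DMSO.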

[13] = read-out: Interleukin 6 (IL6), IL6 (gene 3569); experiment: LTEA_HepaRG_IL6: Life Technologies and Expression Analysis (LTEA) Assay for Interleukin 6 (IL6) using HepaRG (AID 2283509)
Method in brief: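 Transcript levels, normalized to three housekeeping genes, were quantified by qRT-PCR after 48 h chemical treatment of HepaRG cells. Eight-point half-log series from 100 uM in 0.5% DMSO, duplicates. Fitted both directions against DMSO baseline.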

[14] = read-out: Interleukin 6 Receptor (IL6R), IL6R (gene 3570); experiment: LTEA_HepaRG_IL6R: Life Technologies and Expression Analysis (LTEA) Assay for Interleukin 6 Receptor (IL6R) using HepaRG (AID 2283510)
Method in brief: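 IL6R transcript level by qRT-PCR after 48 h chemical exposure (8-point, half-log, max 100 uM, 0.5% DMSO vehicle) of HepaRG cells in serum-free induction medium. Normalized to three housekeeping genes; curves fitted in both directions relative to DMSO.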

[15] = read-out: Potassium channel subfamily K member 1 (KCNK1), KCNK1 (gene 3775); experiment: LTEA_HepaRG_KCNK1: Life Technologies and Expression Analysis (LTEA) Assay for Potassium channel subfamily K member 1 (KCNK1) using HepaRG (AID 2283511)
Method in brief: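 KCNK1 transcript measured by TaqMan qRT-PCR against three housekeeping genes, after HepaRG cells were treated 48 h with eight half-log concentrations (top 100 uM, 0.5% DMSO). Curves fitted bidirectionally relative to vehicle.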

[16] = read-out: Keratin 19 (KRT19), KRT19 (gene 3880); experiment: LTEA_HepaRG_KRT19: Life Technologies and Expression Analysis (LTEA) Assay for Keratin 19 (KRT19) using HepaRG (AID 2283512)
Method in brief: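 Readout is qRT-PCR of KRT19 mRNA, normalized to ACTB, GAPDH and POLR2A, from HepaRG cells treated 48 h with eight-point half-log dilutions topping at 100 uM. Activity in either direction is scored relative to 0.5% DMSO vehicle.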

[17] = read-out: JUN Transcription Factor, JUN (gene 3725); experiment: LTEA_HepaRG_JUN: Life Technologies and Expression Analysis (LTEA) Assay for JUN Transcription Factor using HepaRG (AID 2283513)
Method in brief: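 mRNA measured by TaqMan qRT-PCR after 48 h chemical exposure of HepaRG cultures; normalization to three housekeeping genes. Duplicate eight-point half-log curves from 100 uM in 0.5% DMSO; gain or loss fitted against DMSO baseline.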

[18] = read-out: Lipase C (LIPC), LIPC (gene 3990); experiment: LTEA_HepaRG_LIPC: Life Technologies and Expression Analysis (LTEA) Assay for Lipase C (LIPC) using HepaRG (AID 2283514)
Method in brief: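 LIPC expression was quantified by qRT-PCR against three housekeeping genes (ACTB, GAPDH, POLR2A). Differentiated human HepaRG cells received eight half-log doses (top 100 uM, 0.5% DMSO) in duplicate for 48 h; fitting bidirectional relative to DMSO.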

[19] = read-out: Lipoprotein lipase (LPL), LPL (gene 4023); experiment: LTEA_HepaRG_LPL: Life Technologies and Expression Analysis (LTEA) Assay for Lipoprotein lipase (LPL) using HepaRG (AID 2283515)
Method in brief: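 LPL transcript levels quantified by TaqMan qRT-PCR against three housekeeping genes after 48 h chemical treatment of HepaRG cells. Eight-point half-log series from 100 uM in 0.5% DMSO, tested in duplicate; bidirectional fitting versus vehicle.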

Measured: outcome

O=C(CCl)c1ccccc1
inactive: all assays above
